The list is not random: actives were taken first. Their share in the collection is about 2.9%.
CRFR2-BP ag: CRF-BP/CRF-R2 complex agonism; activation, % at 13.2 µM; actives 0.46% (n = 350,000); HEK293 CRF-R2/CRF-BP, calcium dye fluorescence (FLIPR); percent of saturating CRF peptide response;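 active = activation of at least 50%, plus an integration ratio under a set limit after plate pattern correction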;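 note: plate controls were neutral control wells without compound for no effect and CRF at EC100 for full effect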
MEKK3 PB1 HTS: raises or lowers MEK5 binding to the human MEKK3 PB1 domain; Q99759; bead-based flow cytometry, Alexa488-MEK5 binding to MEKK3; actives lie on both sides; 0 = blocked by unlabeled MEK5, 100 = vehicle; binding response (% of control), % at 10 µM; actives 1.4% (n = 290,000); AID 1529;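 active = binding response more than 3 SD above or below the average of its plate-row segment, actives on both sides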;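 note: Alexa488 bead fluorescence after subtracting the streptavidin-only scavenger bead signal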
Target sequence (Q99759 whole entry, looked up, the tested form may be a part): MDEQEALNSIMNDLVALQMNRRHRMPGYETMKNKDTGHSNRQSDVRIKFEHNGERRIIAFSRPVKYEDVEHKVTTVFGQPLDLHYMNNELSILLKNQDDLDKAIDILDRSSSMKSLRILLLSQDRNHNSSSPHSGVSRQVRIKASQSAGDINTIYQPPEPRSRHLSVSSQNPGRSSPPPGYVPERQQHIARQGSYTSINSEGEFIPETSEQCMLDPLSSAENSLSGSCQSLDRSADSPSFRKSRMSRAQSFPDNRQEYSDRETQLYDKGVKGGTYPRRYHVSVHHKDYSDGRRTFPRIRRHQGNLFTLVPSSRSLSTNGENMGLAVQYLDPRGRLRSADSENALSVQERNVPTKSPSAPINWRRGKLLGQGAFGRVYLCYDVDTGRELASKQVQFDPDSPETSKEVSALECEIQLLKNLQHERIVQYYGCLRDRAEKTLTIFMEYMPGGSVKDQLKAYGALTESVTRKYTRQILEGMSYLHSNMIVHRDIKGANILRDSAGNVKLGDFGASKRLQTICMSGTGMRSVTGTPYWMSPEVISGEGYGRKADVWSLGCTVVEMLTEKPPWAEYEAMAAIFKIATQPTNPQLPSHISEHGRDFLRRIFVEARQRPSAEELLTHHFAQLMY
MEKK2 mut-MEK5: signal of MEK5 binding to mutant human MEKK2 PB1 domain; actives 0.35% (n = 290,000); percent response, % at 10 µM; bead flow cytometry, Alexa488-MEK5 binding to MEKK2 mutant; in the data active = percent response above about 24%, passing the limit was not always enough
MEKK2 WT-MEK5: raises or lowers MEK5 binding to wildtype human MEKK2 PB1 domain | bead flow cytometry, Alexa488-MEK5 binding to MEKK2 WT; actives lie on both sides | actives 1.1% (n = 290,000) | Q9Y2U5 | binding response (% of control), % at 10 µM; in the data active = binding response below about 67% or above about 130%
CRFBP-R2 block: antagonists of CRF-binding protein/CRF-R2 receptor complex; actives 0.59% (n = 350,000); AID 588475; HEK293 CRF-R2/CRF-BP, CRF-induced calcium fluorescence; inhibition, % at 11.8 µM;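 active = inhibition of the ligand-induced calcium signal above about 50% at the single tested concentration, limit read from the data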
ABCB6 inh 2: inhibitors of human ABC transporter ABCB6; Q9NP58; K562-ABCB6 porphyrin accumulation, flow cytometry, 1 h; active compounds read low; fluorescence ratio to DMSO, % at 10 µM; actives 0.19% (n = 360,000); AID 602162;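 active = fluorescence ratio to DMSO below 75%, the collection mean minus 3 SD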;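 note: signal is porphyrin accumulated inside mitochondria; 100% equals median channel fluorescence of DMSO control wells; lower ratio means ABCB6 inhibition with less porphyrin fluorescence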
MEKK2wt confirm: raises or lowers MEK5 binding to wildtype human MEKK2, retest | AID 1892 | actives 2.4% (n = 5,900) | bead flow cytometry, Alexa488-MEK5 binding to MEKK2 WT; actives lie on both sides | binding response (% of control), % at 10 µM | shares compounds with MEKK3 PB1 HTS; in the data active = binding response below about 16% or above about 210%; inactive = in between
MEKK2mut-MEK5: signal of MEK5 binding to mutant human MEKK2, retest; shares compounds with MEKK3 PB1 HTS; bead flow cytometry, Alexa488-MEK5 binding to MEKK2 mutant; percent response, % at 10 µM; actives 2% (n = 5,900); AID 1893; in the data active = percent response mostly above about 71%, no sharp cut-off; inactive = mostly below about 38%;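 note: higher means compound restores mutant binding toward wildtype level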
MEKK3 confirm: confirmation of inhibitors of MEK5 binding to human MEKK3. shares compounds with MEKK3 PB1 HTS. bead flow cytometry, Alexa488-MEK5 binding to MEKK3; active compounds read low. binding response (% of control), % at 10 µM. actives 1.8% (n = 5,900). AID 1894;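 active = binding response below 72% of control, or above a set upper limit, though filed actives all read lower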;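 note: 100% = DMSO only wells and 0% = binding blocked by excess unlabeled MEK5; lower values mean stronger disruption of MEK5 binding to MEKK3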
An asterisk follows results filed as active; ! = not active in a repeat; [ ] = remark or other dose.

What do the screens show for `COC(=O)[C@]1(C)N[C@H](CN(C)C(C)=O)[C@@H]2C(=O)N(Cc3ccccc3)C(=O)[C@@H]21`?
CRFR2-BP ag: 1; CRFBP-R2 block: 11; ABCB6 inh 2: 98

What do the screens show for `CCN(CC(=O)Nc1ccccc1OC)C(=O)COc1ccc(C#N)cc1`?
CRFR2-BP ag: 0; CRFBP-R2 block: 4; ABCB6 inh 2: 104

What do the screens show for `CN(C(=O)COC(=O)c1cc2ccccc2cc1O)c1ccccc1`?
CRFR2-BP ag: 0; CRFBP-R2 block: 9; ABCB6 inh 2: 94

How did CCc1nnc(NC(=O)CCC(=O)Nc2ccccc2)s1 do in these assays?
CRFR2-BP ag: -1; MEKK3 PB1 HTS: 105; MEKK2 mut-MEK5: 3; MEKK2 WT-MEK5: 106; CRFBP-R2 block: 16; ABCB6 inh 2: 89

How did CCN(C(=O)COc1ccc(F)cc1Br)c1c(N)n(Cc2ccccc2)c(=O)[nH]c1=O do in these assays?
CRFR2-BP ag: 0; CRFBP-R2 block: -6; ABCB6 inh 2: 104

How did NC(=O)COC(=O)c1ccccc1OCc1ccccc1 do in these assays?
CRFR2-BP ag: -2; MEKK3 PB1 HTS: 103; MEKK2 mut-MEK5: -10; MEKK2 WT-MEK5: 96; CRFBP-R2 block: 4; ABCB6 inh 2: 94

What do the screens show for `Cc1ccc(CCN2CC(C(=O)NCCN3CCCCCC3)CC2=O)cc1` (stereo not drawn)?
CRFR2-BP ag: 2; MEKK3 PB1 HTS: 107; MEKK2 mut-MEK5: 62*; MEKK2 WT-MEK5: 161*; CRFBP-R2 block: -11; ABCB6 inh 2: 107; MEKK2wt confirm: 151; MEKK2mut-MEK5: 72*; MEKK3 confirm: 108

How did CCN(CC)CCOC(=O)c1ccc(N/C=C(/C#N)c2nc(-c3ccc(OC)c(OC)c3)cs2)cc1 do in these assays?
CRFR2-BP ag: -3; MEKK3 PB1 HTS: 29*[inhibitor]; MEKK2 mut-MEK5: -1; MEKK2 WT-MEK5: 94; CRFBP-R2 block: -9; ABCB6 inh 2: 107; MEKK2wt confirm: 53; MEKK2mut-MEK5: -45; MEKK3 confirm: 15*

What do the screens show for `CCCCN(C)CCNC(=S)Nc1ccc2nc(N3CCN(CC)CC3)cc(C)c2c1`?
CRFR2-BP ag: 1; MEKK3 PB1 HTS: 109; MEKK2 mut-MEK5: 17; MEKK2 WT-MEK5: 134*; CRFBP-R2 block: 2; ABCB6 inh 2: 105; MEKK2wt confirm: 121; MEKK2mut-MEK5: 14; MEKK3 confirm: 106

What do the screens show for `CN1CCC(=C2c3ccccc3CC(=O)c3sccc32)CC1`?
CRFR2-BP ag: -1; MEKK3 PB1 HTS: 114; MEKK2 mut-MEK5: 7; MEKK2 WT-MEK5: 91; CRFBP-R2 block: 10; ABCB6 inh 2: 100

What do the screens show for `O=C(COc1ccccc1)N(Cc1cccs1)C1CCS(=O)(=O)C1` (stereo not drawn)?
CRFR2-BP ag: -5; MEKK3 PB1 HTS: 91; MEKK2 mut-MEK5: -4; MEKK2 WT-MEK5: 85; CRFBP-R2 block: -14; ABCB6 inh 2: 93

How did Clc1ccc2c(c1)CCc1cccnc1C2=C1CCNCC1 do in these assays?
MEKK3 PB1 HTS: 103; MEKK2 mut-MEK5: 3; MEKK2 WT-MEK5: 144*!; MEKK2wt confirm: 127; MEKK2mut-MEK5: 15; MEKK3 confirm: 110

How did CC(C)c1ccc(CNC(=O)CSCC(=O)Nc2ccc3ccccc3c2)cc1 do in these assays?
CRFR2-BP ag: 0; MEKK3 PB1 HTS: 117; MEKK2 mut-MEK5: 12; MEKK2 WT-MEK5: 140*; CRFBP-R2 block: -29; ABCB6 inh 2: 99; MEKK2wt confirm: 106; MEKK2mut-MEK5: 2; MEKK3 confirm: 101

Results for CCN(CC)CCNC(=O)c1ccc2c(=O)n(CCc3ccccc3)c(=O)[nH]c2c1 ?
CRFR2-BP ag: 0; MEKK3 PB1 HTS: 125*; MEKK2 mut-MEK5: 13; MEKK2 WT-MEK5: 135*; CRFBP-R2 block: -24; ABCB6 inh 2: 92; MEKK2wt confirm: 107; MEKK2mut-MEK5: 5; MEKK3 confirm: 101

Results for NC(N)=N/N=C/c1ccc(OCc2ccc(Cl)cc2)cc1 ?
CRFR2-BP ag: 8; MEKK3 PB1 HTS: 96; MEKK2 mut-MEK5: 29*; MEKK2 WT-MEK5: 183*; CRFBP-R2 block: -109; ABCB6 inh 2: 84; MEKK2wt confirm: 205; MEKK2mut-MEK5: 56; MEKK3 confirm: 106

What do the screens show for `CCn1c(SCC(=O)Nc2ccccc2F)nnc1-c1ccoc1C`?
CRFR2-BP ag: 1; MEKK3 PB1 HTS: 104; MEKK2 mut-MEK5: -1; MEKK2 WT-MEK5: 102; CRFBP-R2 block: -4; ABCB6 inh 2: 102

What do the screens show for `COc1ccc(CNC(=O)C2CC(c3cccc(OC)c3)=NO2)cc1` (stereo not drawn)?
CRFR2-BP ag: -8; MEKK3 PB1 HTS: 82*[inhibitor]; MEKK2 mut-MEK5: -4; MEKK2 WT-MEK5: 89; CRFBP-R2 block: -9; ABCB6 inh 2: 103; MEKK2wt confirm: 103; MEKK2mut-MEK5: 0; MEKK3 confirm: 102

How did COC(=O)c1cc(C(=O)NCc2ccccc2)c(=O)[nH]c1C do in these assays?
CRFR2-BP ag: 0; MEKK3 PB1 HTS: 3.0*[inhibitor]; MEKK2 mut-MEK5: -19; MEKK2 WT-MEK5: 3.0*[inhibitor]; CRFBP-R2 block: -8; ABCB6 inh 2: 108; MEKK2wt confirm: 100; MEKK2mut-MEK5: -2; MEKK3 confirm: 102

What do the screens show for `CN(CCO)C(=O)c1cccc2c1-c1ccccc1C2=O`?
CRFR2-BP ag: 0; MEKK3 PB1 HTS: 81*[inhibitor]; MEKK2 mut-MEK5: -11; MEKK2 WT-MEK5: 90; CRFBP-R2 block: 2; ABCB6 inh 2: 93; MEKK2wt confirm: 101; MEKK2mut-MEK5: -1; MEKK3 confirm: 101

What do the screens show for `Cc1cc(Br)c(NC(=O)Cn2c([N+](=O)[O-])cnc2C)cc1C`?
CRFR2-BP ag: -3; MEKK3 PB1 HTS: 97; MEKK2 mut-MEK5: 2; MEKK2 WT-MEK5: 101; CRFBP-R2 block: 30; ABCB6 inh 2: 100

What do the screens show for `CC(C)(C)NC(=O)c1cc(C(C)(C)C)c(O)c(C(C)(C)C)c1`?
CRFR2-BP ag: 1; MEKK3 PB1 HTS: 97; MEKK2 mut-MEK5: 0; MEKK2 WT-MEK5: 94; CRFBP-R2 block: -17; ABCB6 inh 2: 97

Screening results as filed in PubChem BioAssay.
